Measured values: PubChem BioAssay (Tox21)
Records with an inconclusive call do not appear. Active and inactive are the calls of the source. Unless noted, the call rests on the fitted dose curve; in most records, active means well fitted curve in the direction sought with a large enough effect in the repeat runs; inconclusive means weak or mixed curves; inactive means no such curve, though single readings can be large; an effect the other way counts as inactive or inconclusive.

Assays:
[1] = qHTS assay to identify small molecule antagonists of the estrogen related receptor (ERR) signaling pathway from Tox21 library - cell viability counter screen (AID 1224834); further: nearly all actives have a fitted effect of over 30% in size
Outline: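 CellTiter-Fluor fluorescence, read after 30 min at 37 C, measures viability of ERR cells. Cells plated at 2,000/well and incubated 6 h before pin-tool compound addition, then exposed 17.5 hours at 37 C.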

[2] = qHTS assay to identify small molecule agonists of the constitutive androstane receptor (CAR) signaling pathway - cell viability counter screen (AID 1224836); further: nearly all actives have a fitted effect of over 45% in size
Outline: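 Cells were seeded and incubated 4 hrs. Compounds were added across 15 concentrations together with PK11195 at 0.75 uM final. Plates were incubated 23 hrs at 37 C. CellTiter-Fluor was added and fluorescence measured.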

[3] = qHTS assay to identify small molecule antagonists of the constitutive androstane receptor (CAR) signaling pathway - cell viability counter screen (AID 1224837); further: nearly all actives have a fitted effect of over 45% in size
Outline: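 Cytotoxicity counter-screen: CellTiter-Fluor fluorescence after 23 h compound exposure (15-point qHTS) in double-stable HepG2-CYP2B6-hCAR cells, with 50 nM CITCO added.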

[4] = qHTS assay to identify small molecule antagonists of the estrogen related receptor signaling pathway with the pleiotropic PPARgamma coactivator (PGC) from Tox21 10K library - cell viability counter screen (AID 1224840; active means well fitted cell-killing curve with a large enough effect in the repeat runs, not every such curve was filed as active; further: nearly all actives have a fitted effect of over 40% in size)
Outline: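 Counter-screen for cytotoxicity: after 17.5 h compound exposure at 37 C, CellTiter-Fluor reagent added to PGC/ERR cells for 30 min and fluorescence read. Cells were seeded at 2,000 per well 6 h before dosing.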

[5] = qHTS assay to identify small molecule antagonists of the estrogen related receptor signaling pathway with the pleiotropic PPARgamma coactivator (PGC) from Tox21 10K library (AID 1224841; call rule not given here; further: actives are mostly falling curves and most rising ones were filed inactive; nearly all actives have a fitted effect of over 50% in size)
Outline: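 Luminescence (One-Glo, 30 min at room temperature) after 18 h compound treatment at 37 C of PGC/ERR reporter cells plated at 2,000 cells/well and settled 6 h beforehand.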

[6] = qHTS assay to identify small molecule agonists of the estrogen related receptor signaling pathway with the pleiotropic PPARgamma coactivator (PGC) from Tox21 10K library (AID 1224842); further: nearly all actives have a fitted effect of over 15% in size
Outline: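 PGC/ERR reporter cells (NTP line) were seeded 2,000 per well, rested 6 h at 37 C/5% CO2, then pin-dosed with compounds in DMSO for 18 h at 37 C; luciferase read by One-Glo luminescence after 30 min at room temperature.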

[7] = target: Thyrotropin receptor (Homo sapiens) (UniProt P16473); test: qHTS assay to identify small molecule agonists of the thyroid stimulating hormone receptor (TSHR) signaling pathway (AID 1224843; calls by dose curve; further: nearly all actives have a fitted effect of over 45% in size)
Chain of Thyrotropin receptor (Homo sapiens) (P16473 whole entry, looked up): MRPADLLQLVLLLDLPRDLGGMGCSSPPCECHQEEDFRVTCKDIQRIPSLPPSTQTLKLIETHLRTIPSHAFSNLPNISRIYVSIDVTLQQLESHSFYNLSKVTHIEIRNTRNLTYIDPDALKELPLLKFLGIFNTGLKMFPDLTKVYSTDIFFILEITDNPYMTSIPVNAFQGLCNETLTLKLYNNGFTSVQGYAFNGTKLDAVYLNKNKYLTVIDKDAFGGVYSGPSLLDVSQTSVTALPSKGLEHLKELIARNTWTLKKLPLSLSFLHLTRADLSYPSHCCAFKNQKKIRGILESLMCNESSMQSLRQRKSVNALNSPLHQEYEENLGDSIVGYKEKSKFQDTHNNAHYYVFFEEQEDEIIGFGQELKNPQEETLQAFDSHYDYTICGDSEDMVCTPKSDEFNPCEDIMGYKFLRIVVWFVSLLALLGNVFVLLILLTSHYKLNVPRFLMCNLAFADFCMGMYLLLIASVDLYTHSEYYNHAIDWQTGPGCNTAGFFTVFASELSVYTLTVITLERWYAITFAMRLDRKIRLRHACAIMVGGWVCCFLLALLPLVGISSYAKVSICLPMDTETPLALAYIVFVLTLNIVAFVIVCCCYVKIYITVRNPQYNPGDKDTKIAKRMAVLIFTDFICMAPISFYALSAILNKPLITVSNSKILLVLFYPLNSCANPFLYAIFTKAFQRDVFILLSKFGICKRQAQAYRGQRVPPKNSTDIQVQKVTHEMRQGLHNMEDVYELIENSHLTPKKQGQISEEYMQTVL
Outline: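 Compounds are titrated over 15 concentrations, in triplicate, onto TSHR-HEK293 cells seeded at 800/well. Plates sit 30 min at room temperature before cAMP-d2 and anti-cAMP cryptate are added; signal is read after a further hour.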

[8] = qHTS assay to identify small molecule agonists of the hypoxia (HIF-1) signaling pathway - cell viability counter screen (AID 1224844; calls by dose curve; further: nearly all actives have a fitted effect of over 50% in size)
Outline: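 Cytotoxicity measured by CellTiter-Glo ATP luminescence in the wells also read for beta-lactamase signal. Cells were HRE-bla ME-180 (2,000/well, 0.5% dialyzed FBS), exposed to compounds for 17 h at 37C.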

[9] = qHTS assay to identify small molecule agonists of H2AX (AID 1224845; active means well fitted activation curve with a large enough effect in the signal ratio in the repeat runs, not every such curve was filed as active; the % refers to the signal ratio)
Outline: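 Wild-type CHO-K1 cells plated overnight, then exposed 3 hr at 37C to compounds at 15 concentrations (0.76% DMSO). Lysed, then HTRF anti-pH2AX(S139)-cryptate/anti-H2AX-d2 detection after 24 hr at room temperature; emissions 665 and 620 nm.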

[10] = qHTS assay to identify small molecule agonists of the hypoxia (HIF-1) signaling pathway (AID 1224846; active means well fitted activation curve with a large enough effect in the signal ratio in the repeat runs, not every such curve was filed as active; the % refers to the signal ratio)
Outline: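 Compounds added to ME-180 cells carrying hypoxia-response-element beta-lactamase reporter (0.5% dialyzed FBS, 5 h preplating), 17 h at 37C; agonist activity detected by CCF4-AM B/G FRET read-out.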

[11] = qHTS assay to identify small molecule antagonists of the estrogen related receptor (ERR) signaling pathway from Tox21 library (AID 1224848); further: nearly all actives have a fitted effect of over 50% in size
Outline: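 First, 2,000 ERR cells per well were plated and held 6 h at 37 C/5% CO2. Next, compounds in DMSO were pinned in and left 18 h at 37 C. Finally, ONE-Glo was added and luminescence read after 30 min at room temperature.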

[12] = qHTS assay to identify small molecule agonists of the estrogen related receptor (ERR) signaling pathway from Tox21 library (AID 1224849; calls by dose curve; further: nearly all actives have a fitted effect of over 15% in size); settings: ERR reporter cell line, ONE-Glo luciferase, 18 h; at 92.4 µM (top of the series) unless noted
Outline: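 Luminescent agonist read-out (One-Glo, 30-minute room-temperature incubation) following 18-hour compound treatment at 37 C of the ERR cell line, which had been plated 6 hours before dosing.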

[13] = qHTS RealTime-Glo MT Cell Viability Assay in HepG2 cells - 24 hour (AID 1224867); further: nearly all actives have a fitted effect of over 50% in size
Outline: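 Cells + NanoLuc/prosubstrate dispensed (600 cells/well) → 5 h at 37 C/5% CO2 → compounds in DMSO transferred → 40 h incubation at 37 C, luminescence read at 0, 8, 16, 24, 32, 40 h.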

[14] = qHTS RealTime-Glo MT Cell Viability Assay in HEK293 cells - 32 hour (AID 1224868)
Outline: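 Tox21 10K qHTS, HEK293, 600 cells/well, RealTime-Glo reagent co-dispensed with cells; 5 h preincubation, compound by pintool, 37 C, luminescence at 0–40 h.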

[15] = A CellTox Green Cytotoxicity Assay to monitor cytotoxicity in HEK293 cells - 0 hour (AID 1224869); further: nearly all actives have a fitted effect of over 50% in size
Outline: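 Fluorescence from a DNA-binding dye excluded by viable cells was measured repeatedly in the same HEK293 wells (600 cells/well) during continuous compound exposure at 37 C. Each assay gives one read point: 0, 8, 16, 24, 32 or 40 h.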

[16] = target: Nuclear receptor subfamily 1 group I member 3 (Homo sapiens) (UniProt Q14994); test: qHTS assay to identify small molecule antagonists of the constitutive androstane receptor (CAR) signaling pathway (AID 1224838);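 further: HepG2 cells stably expressing hCAR with CYP2B6 luciferase reporter stimulated by CITCO; nearly all actives have a fitted effect of over 40% in size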
Chain of Nuclear receptor subfamily 1 group I member 3 (Homo sapiens) (Q14994 whole entry, looked up): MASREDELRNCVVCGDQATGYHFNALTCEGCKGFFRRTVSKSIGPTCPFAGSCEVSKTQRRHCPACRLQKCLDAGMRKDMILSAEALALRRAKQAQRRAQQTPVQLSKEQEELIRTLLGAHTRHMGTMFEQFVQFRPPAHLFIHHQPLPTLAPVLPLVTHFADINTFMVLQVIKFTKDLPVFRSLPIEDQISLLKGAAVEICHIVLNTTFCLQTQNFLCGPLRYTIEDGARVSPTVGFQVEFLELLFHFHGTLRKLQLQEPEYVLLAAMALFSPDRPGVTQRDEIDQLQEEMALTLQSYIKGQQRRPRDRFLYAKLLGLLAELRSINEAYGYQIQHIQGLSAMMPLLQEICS
Outline: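 Antagonism measured as luciferase signal (ONE-Glo, 30 min, room temperature) in CAR-stimulated cells: HepG2-CYP2B6-hCAR double-stable line exposed 24 hr at 37 C to compound in a 15-point series plus 50 nM CITCO.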

[17] = target: Nuclear receptor subfamily 1 group I member 3 (Homo sapiens) (UniProt Q14994); test: qHTS assay to identify small molecule agonists of the constitutive androstane receptor (CAR) signaling pathway (AID 1224839);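 further: HepG2 cells stably carrying human CAR and a CYP2B6 luciferase reporter; nearly all actives have a fitted effect of over 15% in size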
Outline: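 Cells were plated and incubated 4 hrs, then dosed with compounds at 15 concentrations. PK11195 was added to 0.75 uM final. After 24 hrs at 37 C, luciferase luminescence was measured.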

[18] = qHTS assay to identify small molecule agonists of H2AX - cell viability counter screen (AID 1224847; calls by dose curve; further: top concentration of the series differs between compounds; nearly all actives have a fitted effect of over 30% in size)
Outline: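 Cytotoxicity counter screen in wild-type CHO-K1 cells: a 3 hr compound treatment at 37C across 15 concentrations, followed by CellTiter-Glo luminescence to gauge viable cells.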

[19] = qHTS RealTime-Glo MT Cell Viability Assay in HepG2 cells - 40 hour (AID 1224870); further: nearly all actives have a fitted effect of over 50% in size
Outline: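 HepG2 cells mixed with RealTime-Glo MT reagents (NanoLuc plus cell-permeant prosubstrate) were seeded at 600 cells/well, incubated 5 h at 37 C/5% CO2, then pinned with compounds in DMSO; nonlytic luminescence tracked viability during 40 h treatment.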

[20] = target: Luciferin 4-monooxygenase (Photinus pyralis) (UniProt P08659); test: qHTS assay to identify small molecule inhibitors of firefly luciferase (AID 1224835); further: nearly all actives have a fitted effect of over 25% in size
Chain of Luciferin 4-monooxygenase (Photinus pyralis) (P08659 whole entry, looked up): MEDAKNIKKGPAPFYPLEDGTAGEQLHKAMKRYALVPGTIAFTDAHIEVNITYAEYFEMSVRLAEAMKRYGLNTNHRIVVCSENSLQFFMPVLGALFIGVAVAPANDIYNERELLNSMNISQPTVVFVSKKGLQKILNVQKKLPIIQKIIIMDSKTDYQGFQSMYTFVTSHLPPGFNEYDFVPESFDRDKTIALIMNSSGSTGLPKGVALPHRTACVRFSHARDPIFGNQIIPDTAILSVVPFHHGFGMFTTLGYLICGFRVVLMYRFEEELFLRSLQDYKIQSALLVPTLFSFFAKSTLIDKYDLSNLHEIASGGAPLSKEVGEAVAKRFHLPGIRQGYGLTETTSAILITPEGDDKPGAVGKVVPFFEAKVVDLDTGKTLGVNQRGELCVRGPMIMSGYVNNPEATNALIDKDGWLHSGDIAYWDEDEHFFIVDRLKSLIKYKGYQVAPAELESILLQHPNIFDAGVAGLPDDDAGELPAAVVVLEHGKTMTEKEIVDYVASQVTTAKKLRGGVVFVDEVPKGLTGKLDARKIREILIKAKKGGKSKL
Outline: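 Quantitative HTS format; KM concentrations of both substrates. Purified P. pyralis FLuc activity quantified from luminescence images.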
On the % scale 0 is the no-effect control and ±100 the full control effect.

Cc1ncc(CSSCc2cnc(C)c(O)c2CO)c(CO)c1O
inactive: Potency [1] | outcome [2] | outcome [3] | outcome [4] | Potency [5] | Potency [6] | outcome [7] | Potency [8] | outcome [9] | outcome [10] | Potency [11] | activity change, positive = activation [12] 0.477% [at 42.5 µM] | outcome [13] | Potency [14] | Potency [15]

COC(=O)[C@H]1[C@H]2C[C@@H]3c4[nH]c5cc(OC)ccc5c4CCN3C[C@H]2C[C@@H](OC(=O)COc2ccc(OC)cc2)[C@@H]1OC
inactive: Potency [1] | outcome [2] | Potency [16] | Potency [17] | outcome [4] | Potency [5] | Potency [6] | outcome [7] | Potency [8] | outcome [9] | Potency [18] | Potency [11] | activity change, positive = activation [12] -9.01% [at 42.5 µM] | outcome [13] | Potency [14] | Potency [15] | Potency [19]

Cc1c(F)cc2c(=O)c(C(=O)O)cn3c2c1CCC3C (stereo not given)
inactive: Potency [20] | outcome [2] | Potency [16] | Potency [17] | outcome [4] | Potency [6] | outcome [7] | outcome [10] | activity change, positive = activation [12] -37.3% [at 42.5 µM] | outcome [13] | Potency [14] | Potency [15] | Potency [19]

O=[N+]([O-])c1ccc(CCO)cc1
inactive: Potency [1] | outcome [2] | Potency [16] | Potency [17] | outcome [4] | outcome [7] | outcome [10] | Potency [18] | outcome [13] | Potency [14] | Potency [15] | Potency [19]

OCC(CO)(CO)COCC(CO)(CO)CO
inactive: Potency [1] | outcome [2] | Potency [16] | Potency [17] | outcome [4] | outcome [7] | Potency [8] | outcome [9] | outcome [10] | Potency [18] | outcome [13] | Potency [14] | Potency [15]
